The record followed here is PubChem BioAssay (NCATS).

A short description of experiment [1]: qHTS drug screen for cell cycle checkpoint inhibitors in PARPi-resistant BRCA-mutant ovarian cancer cell lines. (AID 1963452; calls by dose curve). As to conditions: PEO1/OlaR viability, CellTiter-Glo luminescence, 96 h, stronger effect = lower value. In outline: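 PEO1, PEO4 and PEO1/OlaR ovarian cancer cells, 600 per well, exposed 96 h at 37C to a dilution series. Viability read by CellTiter-Glo luminescence, normalized to DMSO and empty wells; activity summarized as Z-AUC.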
Background: In qHTS, concentration-response curves come from the screen itself.

The test system of another experiment is 7G8. The experiment can be described thus: qHTS profiling for inhibitors of Plasmodium falciparum proliferation (AID 504749).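 For activity, negative = inhibition: 0% = DMSO vehicle and full inhibition = artemisinin control.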 Note: nearly all actives have a fitted effect of over 60% in size. Note: potency is the fitted concentration of half-maximal effect. As to conditions: P. falciparum in erythrocytes, SYBR Green DNA, 72 h; series mostly up to 28.7 µM. In outline: (§1)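 Readout was DNA-dye fluorescence from lysed cultures, ex 485/em 535 nm. Parasitized red cells had grown 72 h with compound; data scaled between 0.29 uM artemisinin and DMSO wells and corrected using vehicle-only plates.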

In a further experiment the test system is AA1029. The description is as above. As to conditions: P. falciparum in erythrocytes, SYBR Green DNA, 72 h; series mostly up to 28.7 µM. In a few lines:
as §1

In another experiment the test system is ATS95. The experiment is described as above. Conditions: P. falciparum in erythrocytes, SYBR Green DNA, 72 h; series mostly up to 28.7 µM. In outline:
as §1

Another experiment deals with CP191. The description is as above. Conditions: P. falciparum in erythrocytes, SYBR Green DNA, 72 h; series mostly up to 28.7 µM. In a few lines: as §1
The subject of a further experiment is CP192. The experiment is described as above. Conditions: P. falciparum in erythrocytes, SYBR Green DNA, 72 h; series mostly up to 28.7 µM. In a few lines:
as §1

A further experiment relates to CP194. The experiment is described as above. As to conditions: P. falciparum in erythrocytes, SYBR Green DNA, 72 h; series mostly up to 28.7 µM. In outline: as §1
Another experiment concerns CP201. The experiment is described as above. As to conditions: P. falciparum in erythrocytes, SYBR Green DNA, 72 h; series mostly up to 28.7 µM. In a few lines:
as §1

The subject of the next experiment is CP211. The description is as above. Conditions: P. falciparum in erythrocytes, SYBR Green DNA, 72 h; series mostly up to 28.7 µM. In a few lines:
as §1

In the next experiment the test system is CP215. The description is as above. As to conditions: P. falciparum in erythrocytes, SYBR Green DNA, 72 h; series mostly up to 28.7 µM. In outline:
as §1

Assay in experiment [2]: as above
As to conditions: P. falciparum in erythrocytes, SYBR Green DNA, 72 h; for activity, negative = inhibition: at 28.7 µM (top of the series). In a few lines:
as §1

For a further experiment, the system named is 3D7. The description is as above. As to conditions: P. falciparum in erythrocytes, SYBR Green DNA, 72 h; series mostly up to 28.7 µM. In a few lines: as §1
In another experiment the test system is AS120. The experiment is described as above. Conditions: P. falciparum in erythrocytes, SYBR Green DNA, 72 h; series mostly up to 28.7 µM. In a few lines:
as §1

The test system of another experiment is ATS189. The experiment is described as above. Conditions: P. falciparum in erythrocytes, SYBR Green DNA, 72 h; series mostly up to 28.7 µM. In a few lines: as §1
Another experiment concerns C2A. Described as above. As to conditions: P. falciparum in erythrocytes, SYBR Green DNA, 72 h; series mostly up to 28.7 µM. In outline:
as §1

The test system of a further experiment is CP185. Described as above. Conditions: P. falciparum in erythrocytes, SYBR Green DNA, 72 h; series mostly up to 28.7 µM. In a few lines: as §1
A further experiment has as its system CP217. Described as above. As to conditions: P. falciparum in erythrocytes, SYBR Green DNA, 72 h; series mostly up to 28.7 µM. In a few lines: as §1
A short description of experiment [3]: qHTS for identification of novel therapeutic agents for treatment of microphthalmiaassociated transcription factor (MiT) renal cell carcinoma (RCC) (AID 1963991; calls by dose curve; note: potency is the fitted concentration of half-maximal effect). As to conditions: CellTiter-Glo, 48 h; for z-score: stronger effect = lower value. In a few lines: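 Three TFE3-fusion RCC cell lines (UOK109, UOK124, UOK145), 500 cells/well, were exposed to the 1912-compound MIPE 4.0 library for 48 hours at 37 C. Viability was read by CellTiter-Glo luminescence, normalised to DMSO (100%) and empty wells (0%), with 11-concentration curve fits.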

Another experiment relates to CP203. The experiment can be described thus: qHTS profiling for inhibitors of Plasmodium falciparum proliferation (AID 504749).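 For activity, negative = inhibition: 0% = DMSO vehicle and full inhibition = artemisinin control.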 Note: nearly all actives have a fitted effect of over 60% in size. Note: potency is the fitted concentration of half-maximal effect. As to conditions: P. falciparum in erythrocytes, SYBR Green DNA, 72 h; series mostly up to 28.7 µM. In outline:
as §1

Setting [4] is: TFE3-RCC UOK109 viability, measured here: UOK109 Z-AUC.
[5] abbreviates: TFE3-RCC viability, measured here: UOK124 Z-AUC.
Where [6] appears, read: TFE3-RCC viability, measured here: UOK145 Z-AUC.

Each structure is given as a SMILES string. Results filed as inconclusive are left out. Active and inactive are the calls of the source. Unless noted, calls come from the whole dose curve; as a rule, active = well fitted inhibition curve with a large enough effect; inconclusive = small, poorly fitted or top-dose-only effect; inactive = flat fitted curve, though single readings scatter.

`Cc1cc(=O)oc2cc(O)ccc12`: the Z-AUC in experiment [1] was 0.0735 (inactive); in experiment [1] (measured here: PEO1 parental Z-AUC), 0.832; in [1] (measured here: PEO4 Z-AUC), 0.848. Further, the Potency entry with 7G8, in the experiment on AA1029, in the experiment with ATS95, with CP191, with CP192 and in the experiment with CP194 was “inactive” each time. For the same compound, the Potency entry in the experiment with CP201, in the experiment with CP211 and with CP215 was “inactive” in each case.
As for `Cn1c(NCCN(CCO)CCCc2ccc([N+](=O)[O-])cc2)cc(=O)n(C)c1=O`, the results for the activity, negative = inhibition in experiment [2] (parasite line A) and in experiment [2] (parasite line B) were 6.79% (inactive) and 16.9% (inactive), respectively. Besides, the Potency result with 3D7, with AA1029, in the experiment on AS120, with ATS189, with ATS95 and with C2A was “inactive” throughout. The Potency entry with CP185, in the experiment on CP192, with CP194, in the experiment with CP201, in the experiment on CP211 and in the experiment on CP215 was “inactive” throughout. The Potency result in the experiment on CP217 was “inactive”.
Consider `CC(C)C[C@H](NC(=O)[C@H](Cc1ccccc1)NC(=O)c1cnccn1)B(O)O`, for which the Potency in experiment [3] (TFE3-RCC UOK109 viability, active = Z-AUC below -0.8 in all three lines) was 0.118 µM (active). The z-score in [3] (setting [4]) is -1.97; in [3] (setting [5]) it was -3.15; in experiment [3] (setting [6]), -4.08.
`O=C(OC1C[C@H]2CC[C@@H](C1)[N+]21CCCC1)C(O)(c1ccccc1)c1ccccc1` (stereo partly drawn): the values for the z-score in [3] (setting [4]), in [3] (setting [5]) and in experiment [3] (setting [6]) were 0.286, 0.765 and 0.653, respectively. Besides, the Potency was 6.31 µM (active) in the experiment with 7G8; 2.51 µM (active) with AA1029; 5.01 µM (active) in the experiment with C2A; 2.82 µM (active) with CP185; 3.79 µM (active) with CP192; 1.9 µM (active) in the experiment on CP211.
In the case of `Nc1cccc2c1CN(C1CCC(=O)NC1=O)C2=O` (stereo not drawn), the activity, negative = inhibition in experiment [2] (parasite line A) was 12.2% (inactive); in [2] (parasite line B), 5.27% (inactive). Also, the Potency result in the experiment on 3D7, in the experiment on 7G8, with AA1029, in the experiment with AS120, with ATS189 and in the experiment with ATS95 was “inactive” each time. In addition, the Potency entry in the experiment with C2A, in the experiment on CP185, with CP191, in the experiment on CP192, in the experiment with CP194 and in the experiment on CP201 was “inactive” in each case. The Potency result in the experiment with CP203, with CP211, in the experiment with CP215 and in the experiment on CP217 was “inactive” each time.
As to `CC(=O)NC[C@H]1CN(c2ccc(N3CCOCC3)c(F)c2)C(=O)O1`, the z-score was -0.988 in experiment [3] (setting [4]), 0.658 in experiment [3] (setting [5]) and 1.47 in experiment [3] (setting [6]).
As for `Cc1c(C(=O)NN2CCCCC2)nn(-c2ccc(Cl)cc2Cl)c1-c1ccc(Cl)cc1`, the Potency in [2] (parasite line B) was 11.2 µM (active); in the experiment with 7G8, 12.6 µM (active); in the experiment on AS120 it was 12.6 µM (active); in the experiment with CP191 it was 11.2 µM (active); in the experiment on CP194, 16.9 µM (active); in the experiment on CP215 it was 13.5 µM (active). Further, the Potency with CP217 is 11.2 µM (active).
On to `C=CCc1cc(OC)c(O)c(C(=O)NCCO)c1`, for which the z-score in [3] (setting [4]) was 0.957; in experiment [3] (setting [5]), 0.641; in experiment [3] (setting [6]) it was 1.25. Further, the activity, negative = inhibition in [2] (parasite line A) was 6.75% (inactive); in [2] (parasite line B) it was 10.3% (inactive). The Potency result in the experiment on 3D7, with 7G8, in the experiment with AA1029, in the experiment on AS120, with ATS189 and in the experiment with ATS95 was “inactive” in each case. The Potency result in the experiment on C2A, in the experiment with CP185, in the experiment with CP191, in the experiment on CP192, in the experiment with CP194 and in the experiment on CP201 was “inactive” throughout. For the same compound, the Potency result with CP211, in the experiment on CP215 and with CP217 was “inactive” each time.
